# Measurements reported in PMC6451091, “NextPBM: a platform to study cell-specific transcription factor binding and cooperativity”.
# Whole data set: some 3,700 sequences, median “z-score” near 4, cut for the highest 2% near 8.4. Many of the other results were omitted from the sample, so the highest values are more common in it than they were.
# How the values were obtained:
# PU.1 (IVT) [1] = molecular target: PU.1 (IVT) (UniProt P17947 1-270); test: protein-binding microarray (PBM); 20 mM HEPES pH 7.9, 100 mM NaCl, 1 mM DTT, 0.2 mg/mL BSA, 0.02% Triton X-100, 2% milk, 0.4 mg/mL salmon testes DNA; 1 h; temperature not stated; high values mean tight binding; settings: dsDNA, one strand shown
# Outline: (§1)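 Binding is given as a z-score derived from scanned fluorescence that was normalised by linear regression. To obtain it, full-length untagged PU.1 from coupled human in vitro transcription/translation was applied for 1 h to custom double-stranded DNA microarrays of 20-bp genomic sites and single-nucleotide variants, using 10 probes per site with 5 in each orientation. The binding buffer was HEPES pH 7.9 with 100 mM NaCl, 2% milk and salmon testes DNA, and detection used anti-PU.1 and then a fluorescent secondary antibody.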
# PU.1 (IVT) [2] = molecular target: PU.1 (IVT) (UniProt P17947 1-270); test: as above; settings: dsDNA, one strand shown; remark: listed apart in the source
# Outline: as §1
Sequence,binding signal (PU.1 (IVT) [1]) [z-score],binding signal (PU.1 (IVT) [2]) [z-score]
GCCTAGCACTTTAAAGGGAAATACTGTGGGTGCTAGGTCTTGATTCGCTTGACGCTGCTG,1.36,
GCCTAGCACAGAAACAGGAACTGAGGCCAGTGCTAGGTCTTGATTCGCTTGACGCTGCTG,,4.78
GCCTAGCACGAAAACAGGAAGTCCGATAGGTGCTAGGTCTTGATTCGCTTGACGCTGCTG,,7.15
GCCTAGCACTGGGAGAGGAAGTGATGAGCGTGCTAGGTCTTGATTCGCTTGACGCTGCTG,4.01,
GCCTAGCACAAGCAGAGGAAGTGAGATTTGTGCTAGGTCTTGATTCGCTTGACGCTGCTG,,3.71
GCCTAGCACCAAAAAGGGAAGTGGACGCTGTGCTAGGTCTTGATTCGCTTGACGCTGCTG,,6.7
GCCTAGCACATCATCAGGAACTGAAACTGGTGCTAGGTCTTGATTCGCTTGACGCTGCTG,,1.18
GCCTAGCACAAAGAGAGGAAGTCCCAAGAGTGCTAGGTCTTGATTCGCTTGACGCTGCTG,3.78,
GCCTAGCACTCAAGAAGGAAGTGCCAAATGTGCTAGGTCTTGATTCGCTTGACGCTGCTG,3.31,
GCCTAGCACAGAAAAAGGAACTGTGCCCCGTGCTAGGTCTTGATTCGCTTGACGCTGCTG,,3.05
GCCTAGCACAGCAAGAGGAAGTCAAGTACGTGCTAGGTCTTGATTCGCTTGACGCTGCTG,4.55,
GCCTAGCACAGAAAGAGGAAGTCGAGGTGGTGCTAGGTCTTGATTCGCTTGACGCTGCTG,,7.74
GCCTAGCACAGAAAGAGGAAGAGCCTCAGGTGCTAGGTCTTGATTCGCTTGACGCTGCTG,5.13,
GCCTAGCACAGAAAGAGGAAATGACCTATGTGCTAGGTCTTGATTCGCTTGACGCTGCTG,5.8,
GCCTAGCACGAAAAGAGGAAGTGTAACCAGTGCTAGGTCTTGATTCGCTTGACGCTGCTG,,8.52
GCCTAGCACAGAAAGAGGAAGTCTCTGCCGTGCTAGGTCTTGATTCGCTTGACGCTGCTG,,7.37
GCCTAGCACGAAAAGAGGAAGTCAAACCAGTGCTAGGTCTTGATTCGCTTGACGCTGCTG,,8.22
GCCTAGCACAGAAAGAGGAAGTGACACTTGTGCTAGGTCTTGATTCGCTTGACGCTGCTG,,8.52
GCCTAGCACAGAAAGAGGAAGTTCCCGTCGTGCTAGGTCTTGATTCGCTTGACGCTGCTG,,8.56
GCCTAGCACTGAAAGAGGAAGTGTAACCAGTGCTAGGTCTTGATTCGCTTGACGCTGCTG,,7.2
GCCTAGCACAGGAAGAGGAAGTGACAGATGTGCTAGGTCTTGATTCGCTTGACGCTGCTG,6.27,
GCCTAGCACAGAAAGAGGAAGAGAAACTTGTGCTAGGTCTTGATTCGCTTGACGCTGCTG,4.63,
GCCTAGCACAGAAAGAGGAAGTTATGTGCGTGCTAGGTCTTGATTCGCTTGACGCTGCTG,,8.58
GCCTAGCACACCAGGAGGAAGTGGTTGCAGTGCTAGGTCTTGATTCGCTTGACGCTGCTG,4.06,
GCCTAGCACCGAAAGAGGAAGTGCAACCAGTGCTAGGTCTTGATTCGCTTGACGCTGCTG,,7.64
GCCTAGCACGATAAGAGGAAGTGCTCTGTGTGCTAGGTCTTGATTCGCTTGACGCTGCTG,6.52,

Sequence,binding signal (PU.1 (IVT) [1]) [z-score],binding signal (PU.1 (IVT) [2]) [z-score]
GCCTAGCACTTTAAAGGGAAATGAAACTGGTGCTAGGTCTTGATTCGCTTGACGCTGCTG,,1.39
GCCTAGCACGAAAAGAGGAACAGCCTCTGGTGCTAGGTCTTGATTCGCTTGACGCTGCTG,5.13,
GCCTAGCACGAAAGGGGGAAGTGACTAAGGTGCTAGGTCTTGATTCGCTTGACGCTGCTG,5.51,
GCCTAGCACTCTCTGAGGAAGTGAAACTCGTGCTAGGTCTTGATTCGCTTGACGCTGCTG,2.86,
GCCTAGCACAGAAAGAGGAAGTGCTGAGGGTGCTAGGTCTTGATTCGCTTGACGCTGCTG,,7.75
GCCTAGCACAAAAAAAGGATATGAAAGTAGTGCTAGGTCTTGATTCGCTTGACGCTGCTG,0.953,
GCCTAGCACAAAAAGAGGAACTGAATGTCGTGCTAGGTCTTGATTCGCTTGACGCTGCTG,,7.27
GCCTAGCACGAAAGGAGGAAGTACTGTGGGTGCTAGGTCTTGATTCGCTTGACGCTGCTG,,6.78
GCCTAGCACAGAAAGAGGAAGAGCTGCCAGTGCTAGGTCTTGATTCGCTTGACGCTGCTG,4.1,
GCCTAGCACAGAAAGAGGAAGTGCCTCTTGTGCTAGGTCTTGATTCGCTTGACGCTGCTG,,8.4
GCCTAGCACAGAAAGAGGAAGTGGAAGAGGTGCTAGGTCTTGATTCGCTTGACGCTGCTG,,8.16
GCCTAGCACTCAAGGAGGAAGTGAGAGATGTGCTAGGTCTTGATTCGCTTGACGCTGCTG,4.31,
GCCTAGCACGTTTTGAGGAACTGAAACTCGTGCTAGGTCTTGATTCGCTTGACGCTGCTG,4.5,
GCCTAGCACCGAAAAGGGAAATACTGTGAGTGCTAGGTCTTGATTCGCTTGACGCTGCTG,2.65,
GCCTAGCACAGAAAGAGGAAGACTAGTGTGTGCTAGGTCTTGATTCGCTTGACGCTGCTG,3.78,
GCCTAGCACAGAAAGAGGAAGTGATGTTAGTGCTAGGTCTTGATTCGCTTGACGCTGCTG,,8.46
GCCTAGCACAGAAAGAGGAAGTGTTTATAGTGCTAGGTCTTGATTCGCTTGACGCTGCTG,,8.43
GCCTAGCACAGAAAGAGGAAGTGGGTGTTGTGCTAGGTCTTGATTCGCTTGACGCTGCTG,,8
GCCTAGCACAGAAAGAGGAAGTGAAGCTAGTGCTAGGTCTTGATTCGCTTGACGCTGCTG,,8.64
GCCTAGCACAGAAGAAGGAAGTGAAAGAAGTGCTAGGTCTTGATTCGCTTGACGCTGCTG,4.5,
GCCTAGCACAGAAAGAGGAAGTGACTCAGGTGCTAGGTCTTGATTCGCTTGACGCTGCTG,,8.06
GCCTAGCACAGAAAGAGGAAGAGAAACTAGTGCTAGGTCTTGATTCGCTTGACGCTGCTG,,4.62
GCCTAGCACAGAAAGAGGAAGTGATTGAAGTGCTAGGTCTTGATTCGCTTGACGCTGCTG,,8.32
GCCTAGCACTCCAGGAGGAACTGAAAGCTGTGCTAGGTCTTGATTCGCTTGACGCTGCTG,,1.74
GCCTAGCACAAAAAGAGGAAATGATTTACGTGCTAGGTCTTGATTCGCTTGACGCTGCTG,,6.97
GCCTAGCACGAAAACAGGAACTGCAAATAGTGCTAGGTCTTGATTCGCTTGACGCTGCTG,6,
